Source: PubChem (several laboratories)
Most compounds without a hit are left out; they make up all but 4.2% or so of the library.
V-ATPase pH – regulators of yeast V-ATPase proton pumping, primary screen, pHLuorin cytosolic pH fluorescence. S. cerevisiae. hit rate 0.37% among 350,000. response, % at 10 µM; in the data active = response mostly above about 7.3%, no sharp cut-off; inactive = mostly below about 5.4%; also: actives read high
tim10-1 inh – growth inhibitors of tim10-1 mutant yeast, primary screen, luminescence, uHTS | S. cerevisiae tim10-1 ts strain growth, BacTiter-Glo, 24 h | inhibition, % at 20 µM | hit rate 2.2% among 330,000;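 active = inhibition of at least 40%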;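 also: mutant grown at 25 °C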
tim23-1 inh – growth inhibitors of tim23-1 mutant yeast, primary screen, luminescence, uHTS; S. cerevisiae tim23-1 growth, BacTiter-Glo luminescence, 24 h; AID 463212, 2010; inhibition, % at 20 µM; hit rate 1.3% among 330,000;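 active = growth inhibition of the mutant yeast at or above 50%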;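 also: temperature-sensitive mutant grown at 25 °C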
NALP3 yeast inh – NALP3 inflammasome inhibitors in reconstituted yeast, primary screen, luminescence, uHTS | Yeast reconstituted NLRP3/ASC/caspase-1, beta-gal luminescence, 24 h | inhibition, % at 10 µM | hit rate 0.39% among 330,000 | AID 2825, 2010;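 active = inhibition of 50% or more; inactive = inhibition below 50%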
TIM10 inh – growth inhibitors of isogenic TIM10 control yeast, primary screen, counter-screen for tim10-1 yeast inhibitor project, luminescence, uHTS. hit rate 1.4% among 330,000. S. cerevisiae TIM10 strain growth, BacTiter-Glo luminescence, 24 h. inhibition, % at 10 µM;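 active = inhibition of 40% or more at the single tested concentration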;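 also: wild-type TIM10 isogenic control strain grown at permissive 25 °C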
NALP1 inh – NALP1 inflammasome inhibitors in reconstituted yeast, colorimetric, S. cerevisiae, triplicate retest. inhibition, % at 10 µM. AID 2071, 2009. S. cerevisiae NALP1/ASC/caspase-1 growth, X-gal OD620, 72 h. hit rate 0.61% among 280,000; in the data active = inhibition mostly above about 24%, no sharp cut-off; inactive = mostly below about 32%
A number is an active result.

What do the screens show for `COc1ccc(CCNC(=O)CSc2nc3[nH]ncc3c(=O)n2-c2ccccc2OC)cc1OC`?
V-ATPase pH: inactive; tim10-1 inh: inactive; tim23-1 inh: inactive; NALP3 yeast inh: inactive; TIM10 inh: inactive; NALP1 inh: 35

What do the screens show for `CCc1nnc(NC(=O)CSc2nnc(-c3cccnc3)n2CC)s1`?
V-ATPase pH: inactive; tim10-1 inh: inactive; tim23-1 inh: inactive; NALP3 yeast inh: inactive; TIM10 inh: inactive; NALP1 inh: 39.5

What do the screens show for `O=C(COc1cccc(C(F)(F)F)c1)Nc1cccc(S(=O)(=O)NC2=NCCCCC2)c1`?
V-ATPase pH: inactive

How did COc1ccc(-c2nc(CS(=O)(=O)CC(=O)Nc3ccc(Cl)cc3)c(C)o2)cc1 do in these assays?
V-ATPase pH: inactive; tim10-1 inh: inactive; tim23-1 inh: inactive; NALP3 yeast inh: inactive; TIM10 inh: inactive; NALP1 inh: inactive

Results for CC(C)c1ccc(NC(=O)c2ccccc2NC(=O)C2CCCCC2C(=O)O)cc1 (configuration not stated) ?
V-ATPase pH: inactive; tim10-1 inh: inactive; tim23-1 inh: inactive; NALP3 yeast inh: inactive; TIM10 inh: inactive; NALP1 inh: inactive

What do the screens show for `CSc1ncccc1C(=O)NNC(=O)c1ccc(NS(=O)(=O)c2cccs2)cc1`?
V-ATPase pH: inactive; tim10-1 inh: inactive; tim23-1 inh: inactive; NALP3 yeast inh: inactive; TIM10 inh: inactive

What do the screens show for `COC(=O)CSc1nnc(CNS(=O)(=O)c2ccc(C)cc2)n1C`?
V-ATPase pH: inactive; tim10-1 inh: inactive; tim23-1 inh: inactive; NALP3 yeast inh: inactive; TIM10 inh: inactive; NALP1 inh: 36.5

What do the screens show for `CCCCN1C(=O)C(CC(=O)NC2CC2)CC(C(=O)N2CCOCC2)=C1C` (configuration not stated)?
V-ATPase pH: inactive

How did C[C@@H]1CN(C(=O)c2nc3ccc(Cl)cn3c2CN2CCc3sccc3C2)C[C@H](C)O1 do in these assays?
V-ATPase pH: 13.4; tim10-1 inh: inactive; tim23-1 inh: inactive; NALP3 yeast inh: inactive; TIM10 inh: inactive; NALP1 inh: inactive

How did CCOc1ccc2c(=O)c(Oc3ccccc3OCC)coc2c1 do in these assays?
V-ATPase pH: inactive; tim10-1 inh: inactive; tim23-1 inh: inactive; NALP3 yeast inh: inactive; TIM10 inh: inactive; NALP1 inh: 44

What do the screens show for `c1ccc(-c2nc3ccccc3c3nc4ccccc4n23)cc1`?
V-ATPase pH: inactive; tim10-1 inh: inactive; tim23-1 inh: inactive; NALP3 yeast inh: inactive; TIM10 inh: inactive; NALP1 inh: inactive

How did CCN(CC)CCCNC(=O)c1cn(CCOC)c(=O)c2c1c1ccccc1n2C do in these assays?
V-ATPase pH: inactive; tim10-1 inh: inactive; tim23-1 inh: inactive; NALP3 yeast inh: inactive; TIM10 inh: inactive; NALP1 inh: 31

What do the screens show for `NC(=NCCc1c[nH]c2ccccc12)NC(=O)c1ccc(F)cc1`?
V-ATPase pH: inactive; tim10-1 inh: inactive; tim23-1 inh: inactive; NALP3 yeast inh: inactive; TIM10 inh: inactive

What do the screens show for `CN(C)C(CNC(C(=O)Nc1ccc([N+](=O)[O-])cc1Br)c1ccccc1)c1ccccc1` (configuration not stated)?
V-ATPase pH: inactive; tim10-1 inh: inactive; tim23-1 inh: inactive; NALP3 yeast inh: inactive; TIM10 inh: inactive; NALP1 inh: inactive

How did O=C(COC(=O)c1ccccc1)NC1CCCC1 do in these assays?
V-ATPase pH: 263.2; tim10-1 inh: inactive; tim23-1 inh: inactive; NALP3 yeast inh: inactive; TIM10 inh: inactive; NALP1 inh: inactive

Results for COc1ccc(NC(=O)CS(=O)(=O)Cc2nc(-c3ccc(C)cc3)oc2C)cc1 ?
V-ATPase pH: inactive; tim10-1 inh: inactive; tim23-1 inh: inactive; NALP3 yeast inh: inactive; TIM10 inh: inactive; NALP1 inh: 44.7

What do the screens show for `O=C(Cc1ccc(Cl)cc1)Nc1ncc([N+](=O)[O-])s1`?
V-ATPase pH: inactive; NALP1 inh: inactive

What do the screens show for `COc1ccc(NC(=O)C2CCCN(S(C)(=O)=O)C2)cc1` (configuration not stated)?
V-ATPase pH: inactive; tim10-1 inh: inactive; tim23-1 inh: inactive; NALP3 yeast inh: inactive; TIM10 inh: inactive; NALP1 inh: inactive
